Screening results (PubChem)
Yeast superoxide: caloric restriction mimetics inhibiting age-related superoxide in yeast; S. cerevisiae aged cells, superoxide DHE fluorescence; hits give low values; actives 0.18% (n = 330,000); superoxide response (% of plate mean), % at 10 µM; AID 2690;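 active = superoxide response under a set limit, about three screen SD below normal, cut at about 65% in these data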;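 note: yeast aged for seven days with compound at 30 °C before DHE staining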
tim23-1 inh: growth inhibitors of tim23-1 mutant yeast | actives 1.3% (n = 330,000) | S. cerevisiae tim23-1 growth, BacTiter-Glo luminescence, 24 h | inhibition, % at 20 µM;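 active = growth inhibition of the mutant yeast at or above 50%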;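 note: temperature-sensitive mutant grown at 25 °C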
TIM10 inh: inhibits growth of TIM10 yeast strain; inhibition, % at 10 µM; S. cerevisiae TIM10 strain growth, BacTiter-Glo luminescence, 24 h; actives 1.4% (n = 330,000); AID 463195;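 active = inhibition of 40% or more at the single tested concentration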;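 note: wild-type TIM10 isogenic control strain grown at permissive 25 °C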
tim10-1 inh: tim10-1 yeast growth inhibition | actives 2.2% (n = 330,000) | inhibition, % at 20 µM | S. cerevisiae tim10-1 ts strain growth, BacTiter-Glo, 24 h | AID 463190;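 active = inhibition of at least 40%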;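 note: mutant grown at 25 °C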
NALP3 yeast inh: inhibitors of NALP3 inflammasome in yeast; Yeast reconstituted NLRP3/ASC/caspase-1, beta-gal luminescence, 24 h; inhibition, % at 10 µM; actives 0.39% (n = 330,000);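 active = inhibition of 50% or more; inactive = inhibition below 50%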
NALP3 yeast conf: confirmation of NALP3 inhibitors in yeast | actives 81% (n = 1,300) | inhibition, % at 10 µM | AID 435006 | shares compounds with NALP3 yeast inh | yeast expressing human NALP3, luminescence; in the data active = inhibition above about 48%
Casp1 ASC ctr: counter-screen for NALP3 inhibitors: yeast caspase-1-ASC | shares compounds with NALP3 yeast inh | yeast expressing Caspase-1-ASC, luminescence counter screen | inhibition, % at 10 µM | actives 66% (n = 1,000)
NALP3 yeast rt: retest-confirmed inhibitor of NALP3 in yeast; shares compounds with NALP3 yeast inh; inhibition, % at 10 µM; actives 53% (n = 1,000); yeast expressing human NALP3, luminescence read-out
tim10-1 confirm: tim10-1 yeast growth inhibition, confirmed | shares compounds with tim10-1 inh | S. cerevisiae tim10-1 ts strain growth, BacTiter-Glo, 24 h | inhibition, % at 20 µM | actives 56% (n = 7,400);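 active = inhibition of yeast growth at or above a set limit in either of two repeat tests at 20 µM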;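 note: tim10-1 mutant grown at permissive 25 °C to find synthetic lethal compounds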
tim10 confirm: confirmation of TIM10 yeast growth inhibitors; shares compounds with TIM10 inh; S. cerevisiae tim10 strain growth, BacTiter-Glo luminescence, 24 h; inhibition, % at 10 µM; actives 63% (n = 4,600); AID 463215;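 active = inhibition of yeast growth at or above a set limit in either of two replicates at 10 µM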; note: this counterscreen used the strain with wild-type TIM10
Hits are given with their value. This is a sample that favours compounds with a hit; in the whole collection about 3.8% have one here. Cut-off read from the data, not from the text of the source, unless noted: active = inhibition above about 50%; inactive = the rest.

O=C(CN(C1CCCCC1)S(=O)(=O)c1ccc(F)cc1)NCCCO was read as Yeast superoxide inactive, tim23-1 inh inactive, TIM10 inh inactive, tim10-1 inh inactive and NALP3 yeast inh inactive.
For O=C(c1ccc(N2CCCCS2(=O)=O)cc1)N1CCN(c2ccccc2F)CC1 the results were Yeast superoxide inactive, tim23-1 inh inactive, TIM10 inh inactive, tim10-1 inh inactive and NALP3 yeast inh inactive.
For COc1ccc(OC)c(C(=O)c2ccc(C(=O)N3CCCCC3)cc2)c1 the results were Yeast superoxide inactive, tim23-1 inh inactive, TIM10 inh inactive, tim10-1 inh inactive and NALP3 yeast inh inactive.
`O=C(CN(C1CCCCC1)S(=O)(=O)c1ccc(F)cc1)Nc1ccc2c(c1)OCO2` gave Yeast superoxide inactive, tim23-1 inh inactive, TIM10 inh inactive, tim10-1 inh 45, NALP3 yeast inh 51, NALP3 yeast conf 56, Casp1 ASC ctr inactive, NALP3 yeast rt inactive and tim10-1 confirm inactive.
`CC(C)(C)c1ccc(-c2conc2N)cc1` gave Yeast superoxide inactive, tim23-1 inh inactive, TIM10 inh 43, tim10-1 inh 55, NALP3 yeast inh 59, NALP3 yeast conf 69, Casp1 ASC ctr 66, NALP3 yeast rt inactive, tim10-1 confirm 41 and tim10 confirm 47.
Screening Cc1sc2ncnc(Oc3ccc(-n4ccnc4)cc3)c2c1C returned Yeast superoxide inactive, tim23-1 inh inactive, TIM10 inh 69, tim10-1 inh 52, NALP3 yeast inh 53, NALP3 yeast conf 61, Casp1 ASC ctr 69, NALP3 yeast rt inactive, tim10-1 confirm 53 and tim10 confirm inactive.
`Fc1ccc(CSc2nnc(-c3cnccn3)n2Cc2ccco2)cc1` gave Yeast superoxide inactive, tim23-1 inh inactive, TIM10 inh 41, tim10-1 inh inactive, NALP3 yeast inh inactive, NALP3 yeast conf inactive and tim10 confirm inactive.
`CCn1c(SCC(=O)Nc2cc(S(=O)(=O)N3CCOCC3)ccc2OC)nnc1-c1ccncc1` gave Yeast superoxide inactive, tim23-1 inh inactive, TIM10 inh inactive, tim10-1 inh inactive and NALP3 yeast inh inactive.
`CC(Oc1ccc(F)cc1)C(=O)Nc1nc(-c2ccccn2)cs1` (stereo unspecified) gave Yeast superoxide inactive, tim23-1 inh inactive, TIM10 inh inactive, tim10-1 inh 42, NALP3 yeast inh 55, NALP3 yeast conf 73, Casp1 ASC ctr 82, NALP3 yeast rt 74 and tim10-1 confirm inactive.
Screening CCOc1ccc(N(CC(=O)Nc2ccccc2OCC)S(=O)(=O)c2c(C)noc2C)cc1 returned Yeast superoxide inactive, tim23-1 inh inactive, TIM10 inh inactive, tim10-1 inh inactive and NALP3 yeast inh inactive.
`CCC(C)(C)n1nnnc1C(c1cccs1)N1CCc2ccccc21` (stereo unspecified) gave Yeast superoxide inactive, tim23-1 inh inactive, TIM10 inh 50, tim10-1 inh inactive, NALP3 yeast inh inactive, NALP3 yeast conf inactive and tim10 confirm 34.
`COc1ccc(N2CCN(C(=O)Nc3cccc(C(F)(F)F)c3)CC2)cc1` gave Yeast superoxide inactive, tim23-1 inh inactive, TIM10 inh 49, tim10-1 inh 55, NALP3 yeast inh inactive, NALP3 yeast conf inactive, tim10-1 confirm 41 and tim10 confirm inactive.
`C#CCN1C(=O)S/C(=C\c2cc3c(cc2OC)OCO3)C1=O` gave Yeast superoxide inactive, tim23-1 inh inactive, TIM10 inh inactive, tim10-1 inh inactive and NALP3 yeast inh inactive.
`O=C(OCC(=O)c1c[nH]c2ccccc12)c1ccc([N+](=O)[O-])s1` gave Yeast superoxide inactive, tim23-1 inh inactive, TIM10 inh 73, tim10-1 inh 40, NALP3 yeast inh 84, NALP3 yeast conf 91, Casp1 ASC ctr 86, NALP3 yeast rt 92, tim10-1 confirm 53 and tim10 confirm 84.
Nc1nc2ccccc2n1/N=C/c1ccc2c(c1)OCO2 was read as Yeast superoxide inactive, tim23-1 inh inactive, TIM10 inh inactive, tim10-1 inh inactive and NALP3 yeast inh inactive.
For O=C(/C=C/c1c(F)cccc1Cl)c1ccc(O)cc1 the results were Yeast superoxide inactive, tim23-1 inh inactive, TIM10 inh 74, tim10-1 inh inactive, NALP3 yeast inh 91, NALP3 yeast conf 87, Casp1 ASC ctr 58, NALP3 yeast rt inactive and tim10 confirm 62.
`O=c1[nH]cnc2scc(C3COc4ccccc4O3)c12` (stereo unspecified) gave Yeast superoxide inactive, tim23-1 inh inactive, TIM10 inh inactive, tim10-1 inh inactive and NALP3 yeast inh inactive.
Screening CC1=NNC(=O)/C1=C\c1cn(-c2ccccc2)nc1-c1cccs1 returned Yeast superoxide inactive, tim23-1 inh inactive, TIM10 inh 88, tim10-1 inh inactive, NALP3 yeast inh 54, NALP3 yeast conf 74 and tim10 confirm 84.
CN1C/C(=C/c2ccsc2)C(=O)/C(=C/c2ccsc2)C1 was read as Yeast superoxide inactive, tim23-1 inh inactive, TIM10 inh 49, tim10-1 inh 54, NALP3 yeast inh 63, NALP3 yeast conf 56, Casp1 ASC ctr 79, NALP3 yeast rt 65, tim10-1 confirm 31 and tim10 confirm 33.
Screening O=C(Nc1cccc(F)c1)c1ccc2c(c1)OCCO2 returned Yeast superoxide inactive, tim23-1 inh inactive, TIM10 inh 41, tim10-1 inh inactive, NALP3 yeast inh 67, NALP3 yeast conf 70, Casp1 ASC ctr 62, NALP3 yeast rt 60 and tim10 confirm 53.
Screening CC(=O)NC(c1cc(Cl)c2cccnc2c1O)C(C)C (stereo unspecified) returned Yeast superoxide inactive, tim23-1 inh inactive, TIM10 inh inactive, tim10-1 inh inactive and NALP3 yeast inh inactive.
Screening COc1ccccc1NC(=O)CSCc1ccc([N+](=O)[O-])cc1 returned Yeast superoxide inactive, tim23-1 inh inactive, TIM10 inh 50, tim10-1 inh inactive, NALP3 yeast inh 65, NALP3 yeast conf 60, Casp1 ASC ctr 59, NALP3 yeast rt 51 and tim10 confirm inactive.
CCCC(=O)NC(c1ccc(OC)cc1)c1ccc2cccnc2c1O (stereo unspecified) was read as Yeast superoxide inactive, tim23-1 inh inactive, TIM10 inh inactive, tim10-1 inh inactive and NALP3 yeast inh inactive.
S=c1[nH]c(-c2ccccc2)cn1/N=C/c1cccc2ccccc12 was read as Yeast superoxide inactive, tim23-1 inh inactive, TIM10 inh inactive, tim10-1 inh inactive and NALP3 yeast inh inactive.
